Compound activity deposited in PubChem by University of Kansas High Throughput Screening Laboratory.
mHTT-CaM PPI inh: disrupts binding of mutant huntingtin to calmodulin. AlphaScreen His-mHTT/GST-CaM binding, luminescence. inhibition, % at 15 µM. hit rate 3.6% among 190,000. AID 1671202;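 note: 0% = both proteins with DMSO and 100% = one protein alone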
Target sequence (P42858 whole entry, looked up, stated change not applied): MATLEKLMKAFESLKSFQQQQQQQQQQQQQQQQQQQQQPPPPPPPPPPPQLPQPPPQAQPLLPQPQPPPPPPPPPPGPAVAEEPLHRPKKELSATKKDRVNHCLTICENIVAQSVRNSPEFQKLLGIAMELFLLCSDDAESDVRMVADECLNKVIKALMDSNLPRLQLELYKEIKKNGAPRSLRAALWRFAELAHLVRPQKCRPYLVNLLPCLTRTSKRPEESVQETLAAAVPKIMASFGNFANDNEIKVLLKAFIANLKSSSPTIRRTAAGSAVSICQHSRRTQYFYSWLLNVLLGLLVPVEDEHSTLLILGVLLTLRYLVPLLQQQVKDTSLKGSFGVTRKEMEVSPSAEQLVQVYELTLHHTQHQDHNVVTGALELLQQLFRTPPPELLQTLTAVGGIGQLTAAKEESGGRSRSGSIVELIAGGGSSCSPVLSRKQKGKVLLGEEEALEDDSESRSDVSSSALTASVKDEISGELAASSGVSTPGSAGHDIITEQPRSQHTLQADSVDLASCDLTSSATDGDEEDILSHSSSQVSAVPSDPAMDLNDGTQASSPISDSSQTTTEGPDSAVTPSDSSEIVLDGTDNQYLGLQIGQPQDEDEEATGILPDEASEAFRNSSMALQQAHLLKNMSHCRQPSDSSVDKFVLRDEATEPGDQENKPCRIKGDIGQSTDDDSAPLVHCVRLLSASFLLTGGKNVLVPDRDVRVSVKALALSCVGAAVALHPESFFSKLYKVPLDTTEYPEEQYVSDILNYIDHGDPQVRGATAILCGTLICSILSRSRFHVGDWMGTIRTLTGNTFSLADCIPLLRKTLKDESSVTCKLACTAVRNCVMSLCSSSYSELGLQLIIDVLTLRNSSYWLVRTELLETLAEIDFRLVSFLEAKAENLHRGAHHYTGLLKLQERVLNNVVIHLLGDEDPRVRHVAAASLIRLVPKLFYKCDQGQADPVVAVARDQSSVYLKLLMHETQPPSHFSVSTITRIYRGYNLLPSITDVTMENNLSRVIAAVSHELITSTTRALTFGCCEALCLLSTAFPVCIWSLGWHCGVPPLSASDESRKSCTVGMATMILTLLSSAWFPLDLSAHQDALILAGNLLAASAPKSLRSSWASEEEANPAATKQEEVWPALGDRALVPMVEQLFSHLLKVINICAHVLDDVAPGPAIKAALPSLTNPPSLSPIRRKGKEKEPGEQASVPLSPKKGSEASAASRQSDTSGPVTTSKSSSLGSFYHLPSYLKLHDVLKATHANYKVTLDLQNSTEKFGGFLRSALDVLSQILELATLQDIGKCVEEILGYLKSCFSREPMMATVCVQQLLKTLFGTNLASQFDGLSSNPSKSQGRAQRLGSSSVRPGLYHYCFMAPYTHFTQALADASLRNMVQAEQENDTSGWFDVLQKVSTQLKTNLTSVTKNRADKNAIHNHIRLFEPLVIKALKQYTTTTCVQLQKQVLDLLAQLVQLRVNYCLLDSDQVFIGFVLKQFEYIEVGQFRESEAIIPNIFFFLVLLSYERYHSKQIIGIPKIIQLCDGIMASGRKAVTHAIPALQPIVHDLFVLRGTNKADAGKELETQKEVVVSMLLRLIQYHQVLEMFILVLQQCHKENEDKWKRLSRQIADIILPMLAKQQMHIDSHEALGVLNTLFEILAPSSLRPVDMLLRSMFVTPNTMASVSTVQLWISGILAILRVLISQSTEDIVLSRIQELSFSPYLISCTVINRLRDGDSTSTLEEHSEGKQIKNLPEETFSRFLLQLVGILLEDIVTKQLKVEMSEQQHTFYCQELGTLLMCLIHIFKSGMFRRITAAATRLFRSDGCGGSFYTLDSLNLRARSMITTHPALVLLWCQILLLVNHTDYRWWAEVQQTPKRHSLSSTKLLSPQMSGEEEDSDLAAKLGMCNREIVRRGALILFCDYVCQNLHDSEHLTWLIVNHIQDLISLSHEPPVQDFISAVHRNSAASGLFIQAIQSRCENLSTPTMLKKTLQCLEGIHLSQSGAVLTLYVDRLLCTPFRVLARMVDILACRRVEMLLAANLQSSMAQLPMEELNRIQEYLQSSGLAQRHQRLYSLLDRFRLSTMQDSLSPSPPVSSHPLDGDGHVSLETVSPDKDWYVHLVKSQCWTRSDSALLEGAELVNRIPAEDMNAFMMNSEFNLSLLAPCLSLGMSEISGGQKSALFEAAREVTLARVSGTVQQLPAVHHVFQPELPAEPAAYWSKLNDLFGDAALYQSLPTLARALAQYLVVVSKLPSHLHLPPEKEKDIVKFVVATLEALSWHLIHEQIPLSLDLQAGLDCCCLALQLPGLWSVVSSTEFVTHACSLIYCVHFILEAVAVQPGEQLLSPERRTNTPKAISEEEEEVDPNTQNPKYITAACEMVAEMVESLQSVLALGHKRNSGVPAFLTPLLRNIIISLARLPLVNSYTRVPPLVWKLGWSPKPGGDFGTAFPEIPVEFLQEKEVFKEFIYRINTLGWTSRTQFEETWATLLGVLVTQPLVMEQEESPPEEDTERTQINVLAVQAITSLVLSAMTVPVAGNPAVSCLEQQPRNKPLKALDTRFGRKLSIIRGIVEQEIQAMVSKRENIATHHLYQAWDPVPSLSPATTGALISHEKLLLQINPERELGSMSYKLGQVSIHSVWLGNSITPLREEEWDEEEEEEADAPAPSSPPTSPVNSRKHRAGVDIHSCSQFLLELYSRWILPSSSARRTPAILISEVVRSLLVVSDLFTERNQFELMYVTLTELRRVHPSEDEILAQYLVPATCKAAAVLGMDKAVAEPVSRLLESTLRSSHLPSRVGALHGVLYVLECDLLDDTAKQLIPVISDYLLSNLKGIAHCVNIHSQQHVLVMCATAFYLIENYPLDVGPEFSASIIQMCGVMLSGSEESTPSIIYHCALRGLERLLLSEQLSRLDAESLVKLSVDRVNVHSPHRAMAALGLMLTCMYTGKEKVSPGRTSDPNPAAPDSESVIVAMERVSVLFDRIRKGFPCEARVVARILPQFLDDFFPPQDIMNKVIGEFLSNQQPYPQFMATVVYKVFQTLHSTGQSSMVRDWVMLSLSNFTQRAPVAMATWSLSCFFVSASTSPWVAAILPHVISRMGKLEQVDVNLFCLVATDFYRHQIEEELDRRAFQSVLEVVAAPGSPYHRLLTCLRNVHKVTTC
Pf apPOL block: Pf-apPOL DNA polymerase inhibition | hit rate 0.25% among 210,000 | AID 1794808 | inhibition, % at 10 µM | Recombinant Pf-apPOL, molecular beacon fluorescence, 1.5 h
Numbers without * were called inactive; / = no result given; + = active, no number; ! = a repeat was not active. Only a selection was taken, and hits are over-represented in it overall. Cut-off read from the data, not from the text of the source: active = inhibition above about 50%; inactive = the rest.

SMILES	mHTT-CaM PPI inh	Pf apPOL block
COc1ccc(-n2nc3c(c2NC(=O)/C=C/c2ccc(OC)c(OC)c2)CSC3)cc1	32.0	78.3*
CN(CCc1ccccc1)c1cc2c(c3c1ccn3C)C1CCC2O1 (stereo not drawn)	99.3*	-1.7
O=C(O)C1CSC(c2ccc([N+](=O)[O-])s2)N1 (stereo not drawn)	56.0*	-2.3
Cc1cccc2c(C3CCN(C(=O)c4ccccc4OC(F)(F)F)CC3)c[nH]c12	100.0*	-6.9
COc1cc(/C=C2\C(=O)ON=C2C)cc(Br)c1OC	24.0	3.5
O=C(Cn1ccc2ccccc21)N1CC(c2nc(-c3cccc(Cl)c3)no2)C1	60.3*	-3.3
O=C(Cc1csc(NC(=O)c2cnccn2)n1)Nc1cccc(C(F)(F)F)c1	84.4*	8.1
Cc1ccc(NC(=O)c2cc3c(=O)n(CC(C)C)ccc3n2C)cc1	-0.1	-4.0
CCc1cc2c(=O)c(-c3ccc4c(c3)OCCO4)c(C)oc2cc1OC(C)=O	7.6	1.3
COc1cc(/C=C2\SC(=N)N(c3ccc(F)cc3)C2=O)ccc1O	9.0	4.4
COc1ccc(C(NC(C)=O)c2cc(Cl)c3cccnc3c2O)cc1OC (stereo not drawn)	100.0*!	4.5
CC(=O)c1sc(NC(=O)CN2C(=O)c3ccccc3C2=O)nc1C	-10.0	3.7
CCN(C)c1ccc(/C=C2/C(=O)N(c3ccc(Cl)cc3)N=C2C)cc1	70.0*	0.4
COc1ccc2cc3cc(C(=O)N4CCN(C)CC4)sc3nc2c1	2.0	-1.0
Brc1ccc2c(c1)C1C=CCC1C(c1ccncc1)N2 (stereo not drawn)	95.0*	-6.7
O=C1CC(N2CCN(c3ccc([N+](=O)[O-])cc3)CC2)C(=O)N1c1ccccc1F (stereo not drawn)	25.2	-2.3
CCS(=O)(=O)N1CCN(c2ccc([N+](=O)[O-])c(NC3CC3)c2)CC1	-0.5	-7.9
Cc1cc(Br)cc2c1NC(=O)C2(O)N1CCOCC1 (stereo not drawn)	-5.0	-2.2
O=C1C=CC(=NOC2=C(ON=C3C=CC(=O)C=C3)C(=O)c3ccccc3C2=O)C=C1	34.0	-13.6
CCCCC(=O)NC(c1ccccc1Cl)c1cc([N+](=O)[O-])c2cccnc2c1O (stereo not drawn)	100.0*	-9.9
O=C1CC(c2cccs2)CC2=C1C(c1cccs1)Nc1ccccc1N2 (stereo not drawn)	5.0	-5.0
CC(C)CCNC(=O)CCC(=O)N1CC2CCCN2c2ccccc21 (stereo not drawn)	12.5	-6.8
CN(C)CCNC(=O)c1cc2c(n1C)CCN(Cc1ccccc1)C2	4.6	-3.1
O=C(c1cnn2c1NC(c1ccco1)CC2C(F)(F)F)N1CCSCC1 (stereo not drawn)	-2.0	7.9
Cc1ccc(CNC(=O)N2CCC(n3c(-c4ccoc4)nc4cccnc43)C2)cc1 (stereo not drawn)	63.8*	0.0
SMILES	mHTT-CaM PPI inh	Pf apPOL block
O=S(=O)(Cc1ccccc1)N1CCC(Oc2cccc(C(F)(F)F)c2)CC1	-25.2	-8.0
CCOC(=O)COc1ccc2c(=O)c(-c3ccccc3)coc2c1	-4.6	-9.9
O=C1C(=Cc2cccn2-c2ccccc2)C(=O)c2ccccc21	17.0	3.8
Cc1c(Cl)cccc1NC(=O)C(C)n1ncccc1=O (stereo not drawn)	-8.3	-4.2
CCOC(=O)c1ccccc1OC(=O)CS(=O)c1ccc(C(F)(F)F)cc1[N+](=O)[O-] (stereo not drawn)	-2.8	-0.4
CCn1nc(C)cc1-c1nnc(-c2ccc(C)cc2)o1	/	-16.7
O=Cc1ccc(N2CCC(c3ccccc3)=N2)cc1	-79.3	0.6
CCN1CCn2cc(S(=O)(=O)NCc3cccc(C(F)(F)F)c3)cc2C1=O	-4.6	-4.6
COc1ccccc1NC(=O)c1c(NCc2cccnc2)sc2c1CCCCC2	80.0*	-19.2
Cc1ccc(Cl)cc1N1CCN(CC(O)c2ccc3c(c2)CCN3)CC1 (stereo not drawn)	70.8*	-3.9
CCOC(=O)N1CCC2(CC1)N=C(c1ccc(OCC)cc1)CC(c1ccccc1O)N2 (stereo not drawn)	20.6	2.5
Cc1ccc(C(=O)N2CCc3c(c(-c4nc(-c5ccc(F)cc5)no4)nn3C)C2)cc1	-6.1	-8.2
COc1ccc(N=C2SC(C(=O)O)CC(=O)N2Cc2ccc(F)cc2)cc1 (stereo not drawn)	-4.0	2.8
O=C1C=CC(=NS(=O)(=O)c2ccc(Cl)cc2)c2ccccc21	98.0*	-2.5
COc1ccc(NC(=O)c2cc(OC)c(OC)c(OC)c2)c([N+](=O)[O-])c1	-3.8	1.4
O=C(Nc1cc(NC(=O)c2ccccc2Br)ccc1Cl)c1ccccc1	-8.0	-6.5
N#CC(=CN1CCOCC1)S(=O)(=O)c1ccc(Cl)cc1	/	-8.0
Cc1ccc(C2=NN(S(C)(=O)=O)C(c3cc4cccc(C)c4nc3Cl)C2)cc1 (stereo not drawn)	-5.0	-10.4
O=C(CCC(=O)N1CC2CCCN2c2ccccc21)NCCc1ccccc1Cl (stereo not drawn)	53.5*	-3.1
CN(C)CCNC(=O)C1CCN(Cc2cc3ccccc3n2Cc2ccccc2)CC1	100.2*	4.7
Nc1cccc(C(=O)N2CCN(c3cccc(Cl)c3)CC2)c1	45.3	-5.0
Cc1ccc(-c2ncc(C(=O)N3CCCCCC3)c(-c3ccncc3)n2)cc1	55.5*	-5.4
Oc1ccc(/C=N/Nc2nccnc2Cl)c(O)c1	+	/
O=C(NCCc1c[nH]c2ccc(OCc3ccccc3)cc12)c1ccc(Cl)cc1	73.0*	-2.5
OC[C@@H]1[C@@H](c2ccc(Cl)cc2)C(c2cccc(Cl)c2)=NN1c1ccccc1	74.1*	-5.1
SMILES	mHTT-CaM PPI inh	Pf apPOL block
COc1ccccc1CC(=O)N1CCC(Cc2nc3cccnc3n2C)C1 (stereo not drawn)	10.3	-2.2
CCc1ccc(NC(=O)C2CCCN(c3nnc4ccccn34)C2)cc1 (stereo not drawn)	55.9*	-4.2
COc1ccccc1C1CC(c2cc(F)ccc2O)=NN1 (stereo not drawn)	40.0	-1.1
O=c1oc(=O)n(Cc2ccc(Cl)c(Cl)c2)c2ccccc12	99.0*	-3.1
O=C(c1ccc([N+](=O)[O-])cc1)N1N=C(c2ccncc2)CC1(O)C(F)(F)F (stereo not drawn)	5.0	82.7*
CCOc1ccc(-n2nc(C(=O)NCc3cccnc3)c3ccccc3c2=O)cc1	16.0	2.0
O=C1OCCN1C(=O)[C@H]1[C@H](c2ccccc2)C(c2cccc(Cl)c2)=NN1c1ccc(Br)cc1	-76.3	3.0
COc1ccc(CSc2nnc(-c3ccc([N+](=O)[O-])cc3)n2C)cc1OC	-5.2	3.5
O=C1OCCN1C(=O)[C@H]1[C@H](c2ccc([N+](=O)[O-])cc2)C(c2cccc(Cl)c2)=NN1c1ccc(Br)cc1	43.5	1.2
CCOc1ccc(-c2nnc(Nc3ccc(OC)c(C(N)=O)c3)c3ccccc23)cc1	65.0*	-2.4
Nc1cc(-c2ccccc2)nc2cc(-c3ccccc3)nn12	-7.7	-5.1
CC1=NOC(=O)/C1=C/c1ccc(OCc2cccc(F)c2)c(Br)c1	31.0	-1.8
O=C(NCc1ccc(F)cc1)C(=O)NCC1(O)CCc2ccccc21 (stereo not drawn)	-9.1	-8.0
Cc1cccc(S(=O)(=O)N2CCCC(C)(C(=O)NCc3ccccc3)C2)c1 (stereo not drawn)	-0.9	-4.1
CCCCn1c(=N)n(CC(O)COc2ccc(Cl)cc2)c2ccccc21 (stereo not drawn)	41.9	1.7
